Results filed as inconclusive are left out. Entries that show only a call come without a potency. Some structures have more than one record in an assay (separate samples or runs), and their calls can disagree. The source made the active and inactive calls. Calls come from the whole dose curve.
What was measured:
[1] = biological target: Acetylcholinesterase (Homo sapiens) (UniProt P22303); assay: Acetylcholinesterase (AChE) small molecule antagonists: colormetric cell-based qHTS assay (AID 1347395); note: nearly all actives have a fitted effect of over 30% in size; note: potency is the fitted concentration of half-maximal effect
Outline: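 Homogeneous whole-cell format. SH-SY5Y cells seeded overnight, dosed with compound (30 min, 37 C, 5% CO2), then given DTNB/acetylthiocholine cocktail for 90 min at 37 C; colorimetric signal.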

[2] = biological target: Acetylcholinesterase (Homo sapiens) (UniProt P22303); assay: Acetylcholinesterase (AChE) small molecule antagonists: enzyme-based qHTS assay (AID 1347397); details: Potency: AChE enzyme activity inhibition; outcome: AChE enzyme activity inhibition; note: nearly all actives have a fitted effect of over 55% in size; note: potency is the fitted concentration of half-maximal effect
Outline: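 Colorimetric DTNB readout of acetylthiocholine hydrolysis, 10 min at room temperature, after 30 min room-temperature exposure of 50 mU/mL recombinant human enzyme to compound; DMSO vehicle control.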

[3] = biological target: Acetylcholinesterase (Homo sapiens) (UniProt P22303); assay: Acetylcholinesterase (AChE) small molecule antagonists: fluorescence cell-based qHTS assay (AID 1347398); details: Potency: AChE activity; outcome: AChE activity; note: nearly all actives have a fitted effect of over 50% in size; note: potency is the fitted concentration of half-maximal effect
Outline: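 Cellular AChE activity read as thiocholine from acetylthiocholine hydrolysis, detected by Thiolite Green fluorescence at 490/520 nm after 40 min at room temperature. Compounds were pre-incubated 30 min at 37 C on adherent SH-SY5Y cells.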

[4] = biological target: Acetylcholinesterase (Homo sapiens) (UniProt P22303); assay: Acetylcholinesterase (AChE) small molecule antagonists: enzyme-based qHTS assay with human liver microsomes (AID 1347399); details: Potency: qHTS inhibition; outcome: qHTS inhibition; note: nearly all actives have a fitted effect of over 60% in size
Outline: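 Recombinant human AChE (50 mU/mL in the enzyme mix) and human liver microsomes (0.25 mg/mL final) were preincubated with compound and NADPH (0.25 mg/mL final) for 30 min at 37 C. Acetylthiocholine/DTNB was then added; thiocholine was read colorimetrically after 10 min at room temperature.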

Chain of Acetylcholinesterase (Homo sapiens) (P22303 whole entry, looked up): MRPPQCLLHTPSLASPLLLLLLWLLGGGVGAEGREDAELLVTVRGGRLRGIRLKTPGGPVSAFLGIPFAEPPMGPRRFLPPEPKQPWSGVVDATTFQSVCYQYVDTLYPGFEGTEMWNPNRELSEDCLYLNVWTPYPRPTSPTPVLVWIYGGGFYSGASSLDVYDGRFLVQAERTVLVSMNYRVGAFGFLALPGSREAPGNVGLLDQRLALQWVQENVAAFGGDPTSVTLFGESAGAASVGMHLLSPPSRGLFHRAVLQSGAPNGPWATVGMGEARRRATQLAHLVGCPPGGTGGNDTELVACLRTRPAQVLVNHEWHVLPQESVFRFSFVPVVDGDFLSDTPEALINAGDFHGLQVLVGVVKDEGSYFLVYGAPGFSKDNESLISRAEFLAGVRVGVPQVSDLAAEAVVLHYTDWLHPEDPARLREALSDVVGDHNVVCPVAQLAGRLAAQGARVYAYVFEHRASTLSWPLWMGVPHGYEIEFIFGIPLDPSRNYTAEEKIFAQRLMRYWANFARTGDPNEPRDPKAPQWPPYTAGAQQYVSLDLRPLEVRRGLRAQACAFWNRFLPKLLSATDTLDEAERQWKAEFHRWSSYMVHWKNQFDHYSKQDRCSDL

Compound | Potency [1] | Potency [2] | Potency [3] | Potency [4] | activity, negative = inhibition [1] | activity change, negative = inhibition [2] | activity change, negative = inhibition [3] | activity change, negative = inhibition [4]
CC/C(C)=N/O | inactive | inactive | inactive | inactive |  |  |  | 
COc1ccc(N)c(OC)c1 | inactive | inactive | inactive | inactive |  |  |  | 
O=C(O)c1ccc(C(=O)O)c(C(=O)O)c1 | inactive | inactive | inactive | inactive |  |  |  | 
CC(C)=CCO | inactive | inactive | inactive | inactive |  |  |  | 
CC(C)CCCCCCOC(=O)c1ccc(C(=O)OCCCCCCC(C)C)c(C(=O)OCCCCCCC(C)C)c1 | inactive | inactive | inactive | inactive |  |  |  | 
COc1cc(C(C)(C)C)c(O)c(C(C)(C)C)c1 | inactive | inactive | inactive | inactive |  |  |  | 
FC(F)(F)c1ccccc1 | inactive | inactive | inactive | inactive |  |  |  | 
O=C(OCCOCCO)c1ccccc1Nc1cccc(C(F)(F)F)c1 | inactive | inactive | inactive | inactive |  |  |  | 
CCOC(=O)O[C@]1(C(=O)OCCl)CC[C@H]2[C@@H]3CCC4=CC(=O)C=C[C@]4(C)[C@H]3[C@@H](O)C[C@@]21C | inactive | inactive | inactive | inactive |  |  |  | 
CCC(O)OCCCOC (stereo not given) | inactive | inactive | inactive | inactive |  |  |  | 
CCCCOC(=O)CCC(C)=O | inactive | inactive | inactive | inactive |  |  |  | 
c1ccc2[nH]ccc2c1 | inactive | inactive | inactive | inactive |  |  |  | 
C=C(C)C(=O)OCC(C)O (stereo not given) | inactive | inactive | inactive | inactive |  |  |  | 
COC(C)COC(C)COC(C)CO (stereo not given) | inactive | inactive | inactive | inactive |  |  |  | 
C[C@@H]1NC(=O)[C@@H](N)CNC(=O)[C@H](C2CCNC(N)=N2)NC(=O)/C(=C/NC(N)=O)NC(=O)[C@H](CNC(=O)C[C@@H](N)CCCN)NC1=O (stereo not given in full) |  |  |  |  | -1.67% [at 0.435 µM] (inactive) | -0.97% [at 0.435 µM] (inactive) | 6.12% [at 0.439 µM] (inactive) | -1.43% [at 0.435 µM] (inactive)
COC(=O)c1cc(Cl)c(NC(C)=O)cc1OC | 27.5 µM (active) | inactive | inactive | inactive |  |  |  | 
CCC(Cl)CC(Cl)C(Cl)C(Cl)C(Cl)C(C)Cl (stereo not given) |  |  |  |  | -0.388% [at 23.6 µM] (inactive) | -3.68% [at 23.6 µM] (inactive) | 0.856% [at 23.8 µM] (inactive) | 0.639% [at 23.6 µM] (inactive)
COCCCCCCCCOCCC[Si](C)(O[Si](C)(C)C)O[Si](C)(C)C | inactive | inactive | inactive | inactive |  |  |  | 
C=Cc1ccc(C(C)(C)C)cc1 | inactive | inactive | inactive | inactive |  |  |  | 
OC[C@H]1O[C@H](O[C@]2(CCl)O[C@H](CCl)[C@@H](O)[C@@H]2O)[C@H](O)[C@@H](O)[C@H]1Cl | inactive | inactive | inactive | inactive |  |  |  | 
O=C(O)c1ccccc1Nc1cc(Cl)ccc1C(=O)O |  |  |  |  | 1.23% [at 23.6 µM] (inactive) | 2.19% [at 23.6 µM] (inactive) | 2.35% [at 23.8 µM] (inactive) | 0.168% [at 23.6 µM] (inactive)
CNC(=S)N(C)C | inactive | 63.9 µM (active) and inactive | 32 µM (active) and inactive | inactive |  |  |  | 
CCCC(=O)O | inactive | inactive | inactive | inactive |  |  |  | 
COC(C)CCO (stereo not given) | inactive | inactive | inactive | inactive |  |  |  | 
O=C(c1ccccc1)C(O)c1ccccc1 (stereo not given) | inactive | inactive | inactive | inactive |  |  |  | 
CCCCCCCCS(=O)C(C)Cc1ccc2c(c1)OCO2 (stereo not given) | inactive | inactive | inactive | inactive |  |  |  | 
Nc1ccc([N+](=O)[O-])c(C(F)(F)F)c1 | inactive | inactive | inactive | inactive |  |  |  | 
CC(C)CC(C)(N)C#N (stereo not given) | inactive | inactive | inactive | inactive |  |  |  | 
O=C1NCC2(CCN(CCc3ccccc3)CC2)O1 | inactive | inactive | inactive | inactive |  |  |  | 
Cc1c(Nc2ncccc2C(=O)O)cccc1C(F)(F)F | inactive | inactive | inactive | inactive |  |  |  | 

Reference: PubChem BioAssay (Tox21)
